The record followed here is PubChem BioAssay (NCI).

Compounds without any hit were thinned out: in the full panel of roughly 79,000, 15% have a hit. Unmarked numbers belong to inactive results. The source made the active and inactive calls. Cut-off read from the data, not from the text of the source: active = growth inhibition above about 70%; inactive = the rest.

Assay [1] can be described thus: NCI Yeast Anticancer Drug Screen. Data for the rad50 strain (AID 155).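 Note: 0% = growth of vehicle-only cultures of the same strain.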 The following applies: S. cerevisiae rad50 strain growth inhibition; at 50.0 µM; active compounds read high. The method in brief:
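Relative growth inhibition (compound vs vehicle) was measured in yeast with a defined repair-gene alteration.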

The nature of assay [2]: NCI Yeast Anticancer Drug Screen. Data for the mec2-1 strain (AID 157). The settings on record: S. cerevisiae mec2-1 strain, at 50.0 µM, active compounds read high. The method, boiled down: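 Vehicle-treated cultures served as reference for growth inhibition of compound-exposed mec2-1 yeast.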
A short description of assay [3]: NCI Yeast Anticancer Drug Screen. Data for the sgs1 mgt1 strain (AID 161).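 Note: 0% = growth of cultures given vehicle only.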 The following applies: S. cerevisiae sgs1 mgt1 strain, at 50.0 µM, active compounds read high. The method in brief:
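Test agents were incubated with a DNA-repair-mutant yeast strain. Growth was then read and compared against vehicle-treated controls.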

Assay [4] is described as follows: NCI Yeast Anticancer Drug Screen. Data for the cln2 rad14 strain (AID 165).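 Note: 0% = growth equal to vehicle treated cultures.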 The following applies: S. cerevisiae cln2 rad14 strain, at 50.0 µM, active compounds read high. The method in brief:
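Each compound was tested on cln2 rad14 yeast. Inhibition of growth was calculated against vehicle-exposed controls.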

The nature of assay [5]: NCI Yeast Anticancer Drug Screen. Data for the bub3 strain (AID 167). The settings on record: S. cerevisiae bub3 mutant strain, at 50.0 µM, active compounds read high. The method in brief:
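Screening used yeast with an engineered genetic alteration affecting cell cycle control. Compound-exposed cultures were compared with vehicle cultures, and reduced growth was taken as inhibition.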

Assay [6] can be described thus: NCI Yeast Anticancer Drug Screen. Data for the mlh1 rad18 strain (AID 175). The settings on record: S. cerevisiae mlh1 rad18 strain growth inhibition; at 50.0 µM; active compounds read high. The method in brief:
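Vehicle-treated cultures served as the reference for growth inhibition in a yeast strain carrying DNA damage repair alterations exposed to each compound.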

`CCc1ccc2oc(-c3cc(O)c(-c4nc5cc(CC)ccc5o4)cc3O)nc2c1`: the growth inhibition in assay [1] was -19.2%; in assay [2], -25.9%; in assay [3] it was -22.2%; in assay [4] it was 1.1%; in assay [5] it was -25.5%; in assay [6], 12.6%.

As to `C=CCN1CC2CON(C(=O)C(OC)(c3ccccc3)C(F)(F)F)C2C1C(C)C` (stereo not given), the growth inhibition in assay [1] was 2.05%; in assay [2], -17.7%; in assay [3], 9.15%; in assay [4], 18.2%; in assay [5], 24.2%; in assay [6] it was -5.85%.

As for `CCC(C)N1C(=O)c2ccccc2C1=O` (stereo not given), the growth inhibition in assay [1] was 33%; in assay [2], -13.6%; in assay [3], 17.1%; in assay [4], -13.6%; in assay [5] it was 11.3%; in assay [6], 27.1%.

Turning to `CCOC(=O)CCC1(CCC(=O)OCC)CCCCCCCCC(CCC(=O)OCC)(CCC(=O)OCC)C(=O)C1=O`, the growth inhibition in assay [1] was 12.9%; in assay [2], 12.3%; in assay [3], -14.7%; in assay [4] it was 38%; in assay [5], -4.7%; in assay [6], -1.3%.

Regarding `CCOC(=O)C(OCC1CC=CCC1)Sc1ccccc1` (stereo not given), the growth inhibition in assay [1] is 10.6%; in assay [2], -24.6%; in assay [3], -4.95%; in assay [4] it was -19.3%; in assay [5] it was -9.7%; in assay [6], -13.9%.

With `O=C(NCCc1[nH]nc2c1C(=O)C=C(Nc1ccccc1)C2=O)OCc1ccccc1`, the growth inhibition in assay [1] was -29.7%; in assay [2], -15.8%; in assay [3], -32.4%; in assay [4], -21.9%; in assay [5], -29.1%; in assay [6], -52.8%.

As for `CC1OC(O[C@H]2CC[C@]3(C)[C@H]4CC=C5[C@@H]6[C@@H](C)[C@H](C)CC[C@]6(C(=O)O)CC[C@@]5(C(=O)O)[C@]4(C)CC[C@H]3C2(C)C)C(O)C(O)C1O` (stereo not given in full), the growth inhibition in assay [1] is -17.5%; in assay [2], -9.8%; in assay [3] it was -10.6%; in assay [4] it was -5.7%; in assay [5], -13.7%; in assay [6] it was -58.5%.

Take `CCC1(CCC(C)C)C(=O)NC(=Nc2ccccc2)N(c2ccccc2)C1=O` (stereo not given): the growth inhibition in assay [1] is 18.7%; in assay [2], 7.95%; in assay [3], -0.65%; in assay [4] it was 1.55%; in assay [5] it was 4.45%; in assay [6] it was 10.1%.

With `Cc1ccc(S(=O)(=O)CC(=O)NC(N)=O)cc1`, the growth inhibition in assay [1] is -5%; in assay [2], -1.1%; in assay [3], -5.2%; in assay [4], -2.1%; in assay [5], -1.15%; in assay [6], -7.3%.

For `C[N+](C)(C[Si](C)(C)C)C1CCCCCCCCCCC1`, the growth inhibition is 11.4% in assay [1]; 1.3% in assay [2]; -8.8% in assay [3]; -10.9% in assay [4]; 14.1% in assay [5]; 22.2% in assay [6].

On to `c1ccc(N=C2N=c3ccccc3=C2c2c(Nc3ccccc3)[nH]c3ccccc23)cc1`, for which the growth inhibition in assay [1] was 20.4%; in assay [2], 5.5%; in assay [3], -4.35%; in assay [4] it was -27.1%; in assay [5], -4.7%; in assay [6], 17.6%.

As to `Cc1cc(Cl)ccc1Nc1nc2c(s1)C(=O)c1ccccc1C2=O`, the growth inhibition in assay [1] was 90.8% (active); in assay [2], 84.9% (active); in assay [3], 85.6% (active); in assay [4] it was 86.5% (active); in assay [5] it was 87.6% (active); in assay [6] it was 91.4% (active).

On to `CO/N=C1C=C/C(=N\OC)C\1`, for which the growth inhibition in assay [1] was 10.7%; in assay [2], -28.2%; in assay [3] it was 0.5%; in assay [4], 7.55%; in assay [5], -19.1%; in assay [6], 0.8%.

Take `O=C1OCc2c1cc1cc3c(cc1c2-c1ccc2c(c1)OCO2)OCO3`: the growth inhibition in assay [1] was 2.1%; in assay [2], -36.1%; in assay [3], 3.4%; in assay [4] it was 4.8%; in assay [5] it was -19.2%; in assay [6], 3.85%.

For `Nc1cc(Cl)cc2c1nc(NCCO)c1ccccc12`, the growth inhibition was 54.7% in assay [1]; 60.3% in assay [2]; 49.1% in assay [3]; 97.9% (active) in assay [4]; 51.6% in assay [5]; 56.5% in assay [6].

For the compound `COc1ccc(C(c2cc3c(cc2O)OCO3)N2CCN(C(c3cc4c(cc3O)OCO4)c3ccc(OC)cc3OC)CC2)c(OC)c1` (stereo not given), the growth inhibition was -15.1% in assay [1]; 1.55% in assay [2]; 30.2% in assay [3]; 23.1% in assay [4]; -11.9% in assay [5]; 3.45% in assay [6].

As for `CN(C)c1ccc(C(=C2C=CC(=[N+](C)C)C=C2)c2c(O)c(S(=O)(=O)[O-])cc3cc(S(=O)(=O)O)ccc23)cc1`, the growth inhibition was 1.4% in assay [1]; -21.5% in assay [2]; -41.5% in assay [3]; 15.1% in assay [4]; -14.6% in assay [5]; 27.1% in assay [6].

With `c1ccc2c(c1)cc1n2CCc2c-1[nH]c1ccccc21`, the growth inhibition in assay [1] was 26.2%; in assay [2], 18.6%; in assay [3], 4.2%; in assay [4] it was 18.1%; in assay [5], 19.9%; in assay [6], 20.9%.

`C/C(CCc1cccc([N+](=O)[O-])c1)=N\NC(N)=O`: the growth inhibition in assay [1] is -19.1%; in assay [2] it was -10.5%; in assay [3], -6.5%; in assay [4], -1.95%; in assay [5] it was 7.4%; in assay [6], -29.5%.

`O=C1CCCC(=O)C1=Cc1c[nH]c2ccccc12`: the growth inhibition was 4.3% in assay [1]; 2% in assay [2]; -4.35% in assay [3]; -43% in assay [4]; -16.1% in assay [5]; 15.1% in assay [6].
